Only some compounds are listed: those with a hit (about 6.1% of all), similar ones and a draw of the others.
VP16 counter – inhibits Gal4-VP16 luciferase reporter, ROR gamma counter-screen. Drosophila S2 Gal4-VP16 UAS-luciferase, luminescence, 20 h. Potency, µM (doses to about 53.6 µM), for inactives: top-dose activity, negative = inhibition, usual class: inhibitors. actives 3.5% (n = 310,000);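 also: Gal4-VP16 expression switched on by copper sulfate through the metallothionein promoter; % is scaled to controls: 0 for no effect and ±100 for the full control effect; nearly all actives have a fitted effect of over 50% in size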
ATXN viability – reduces viability in counter-screen for ATXN expression inhibitors; S2 cells (HEK-293 line with an ATXN2-luciferase reporter) viability, CellTiter-Fluor protease fluorescence, 24 h; Potency, µM (highest dose often 56.7 µM), most hits filed as cytotoxic; actives 0.49% (n = 400,000); AID 651635; also: nearly all actives have a fitted effect of over 40% in size
HepG2 tox – HepG2 cytotoxicity, counter-screen for TGF-b inhibitors; HepG2 CAGA-GFP viability, ATP luminescence, 18 h; Potency, µM (top dose mostly 46.1 µM), for the others: at the highest dose activity change, negative = cytotoxicity, most hits filed as cytotoxic; actives 0.76% (n = 410,000)
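CellTiter-Glo luminescence gave cytotoxicity after 18 hours at 37 degrees C. The cells were HepG2 CAGA-GFP in 1% FBS DMEM, stimulated with 500 pg/mL TGF-beta after compound addition. %Activity was normalised to no-cell wells (complete cell-killing) and DMSO (no toxicity), and curves were fitted and classified.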
TGFb SMAD3 inh – blocks TGF-b signaling; HepG2 CAGA-GFP TGF-b/SMAD3 reporter, GFP fluorescence, 18 h; TGF-beta stimulated, 500 pg/mL final; actives 1.2% (n = 410,000); Potency, µM (top dose mostly 46.1 µM), for inactives: at the top dose activity, negative = inhibition, actives largely listed as inhibitors; also: % is scaled to controls: 0 for no effect and ±100 for the full control effect; nearly all actives have a fitted effect of over 65% in size
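HEPG2 CAGA-GFP reporter cells (1000/well, DMEM with 1% FBS) received compounds, then recombinant TGF-beta at 500 pg/mL final for 18 hours at 37 degrees C. Per-cell GFP summed per well was normalised to unstimulated and stimulated DMSO controls before curve fitting.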
RORgamma inh – blocks mouse ROR gamma transcriptional activity | P51450 | Drosophila S2 Gal4-RORgamma UAS-luciferase reporter, 20 h | Potency, µM (titrated, usually from 53.6 µM), without a hit: at the highest dose activity change, negative = inhibition, actives largely listed as inhibitors | actives 5.4% (n = 310,000); also: % is scaled to controls: 0 for no effect and ±100 for the full control effect; nearly all actives have a fitted effect of over 60% in size
Target sequence (P51450 whole entry, looked up, the tested form may be a part): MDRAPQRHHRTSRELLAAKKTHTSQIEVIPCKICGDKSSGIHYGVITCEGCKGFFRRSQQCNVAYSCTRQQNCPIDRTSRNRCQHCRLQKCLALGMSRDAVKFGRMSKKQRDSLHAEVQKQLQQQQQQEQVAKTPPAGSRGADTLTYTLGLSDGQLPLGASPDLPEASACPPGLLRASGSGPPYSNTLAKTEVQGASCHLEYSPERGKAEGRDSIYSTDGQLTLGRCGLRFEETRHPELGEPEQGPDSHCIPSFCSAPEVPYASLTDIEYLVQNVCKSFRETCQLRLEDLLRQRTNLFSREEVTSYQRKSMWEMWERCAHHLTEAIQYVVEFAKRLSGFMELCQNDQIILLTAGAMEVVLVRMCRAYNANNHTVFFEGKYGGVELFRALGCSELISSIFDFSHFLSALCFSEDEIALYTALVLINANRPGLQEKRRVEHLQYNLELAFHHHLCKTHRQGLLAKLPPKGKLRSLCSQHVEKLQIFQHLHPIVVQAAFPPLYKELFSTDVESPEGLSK
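Drosophila S2 cells stably expressing Gal4-DBD/mouse RORγ fusion under metallothionein promoter plus UAS-luciferase; compound 1 h, then 700 uM CuSO4 induction for 20 h at ambient temperature; inhibition read as reduced luminescence.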
ATXN2 expr inh – inhibitors of ATXN2 expression; HEK-293 ATXN2-luciferase reporter, luminescence, 24 h; Potency, µM (doses to about 57 µM), for the others: at the top dose activity change, negative = inhibition, actives largely listed as inhibitors; actives 0.72% (n = 360,000); AID 1745845; also: % is scaled to controls: 0 for no effect and ±100 for the full control effect; nearly all actives have a fitted effect of over 55% in size
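qHTS (up to 57 uM final) was run with 24 h compound exposure of reporter cells at 37 °C. Each well was multiplexed: SteadyGlo luminescence measured ATXN2-luciferase expression after a fluorogenic Gly-Phe-AFC viability readout (25 uM final).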
* = called active by the depositor; i = inactive; ? = inconclusive; nt = no result shown; [ ] = dose if it differs, or a comment. Calls follow the shape of the dose curve; as a rule, active = well fitted curve in the direction sought with a large enough effect; inconclusive = small, poorly fitted or top-dose-only effect, or another doubt; inactive = no such curve, though single readings can be large; an effect the other way counts as inactive or inconclusive. Potency is read from the fitted curve at half-maximal effect.

SMILES	VP16 counter	ATXN viability	HepG2 tox	TGFb SMAD3 inh	RORgamma inh	ATXN2 expr inh
CCNC(=O)CC1S/C(=N/N=C(\C)c2ccccc2)NC1=O (stereo not given)	-11%[10 µM]	i	-3%	3%	-2%	nt
CCn1c(=O)c(C(=O)NCc2ccccc2Cl)c(O)c2ccccc21	20µM*	i	-2%	-20%	?	-24%
Cc1ccnn1CC(=O)N1CCOc2c(cc(-c3csc4ccccc34)cc2OC2CCOC2)C1 (stereo not given)	nt	i	nt	nt	nt	nt
O=C(COc1ccc(Cl)cc1)c1ccc(O)cc1O	1.4µM*	i	-34%	-16%	0.16µM*	34%
O=C(N/N=C/c1ccsc1)c1cc(-c2ccncc2)nc2ccccc12	-13%	?	9%	?	11µM*	-18%
C[C@@H]1CN([C@@H](C)CO)S(=O)(=O)c2ccc(Br)cc2O[C@H]1CN(C)Cc1ccc(-c2ccccc2)cc1	nt	?	-63%	?	nt	?
Cc1ccc(-n2ncc(C(=O)NCc3cccs3)c2C2CCN(C(=O)OC(C)(C)C)CC2)cc1C	nt	nt	-19%	?	nt	nt
Cc1nc2c(ccc3nc(NC(=O)Cc4cccc5ccccc45)sc32)s1	1%	?	-29%	?	17%	-25%
Cc1conc1NC(c1cccs1)c1ccc2cccnc2c1O (stereo not given)	5.6µM*	nt	nt	nt	2.5µM*	nt
O=C1N/C(=N/N=C/c2ccco2)SC1Cc1ccccc1 (stereo not given)	2.5µM*	?	1%	-3%	1µM*	nt
CN1CCN(c2ncc3nc(-c4ccc(Cl)cc4)c(=O)n(Cc4cccs4)c3n2)CC1	-12%	nt	nt	nt	-35%	nt
COCc1cc(=O)n2[nH]c(C)c(-c3ccc(Cl)cc3)c2n1	nt	i	14µM*	-11%	nt	nt
COc1ccc(NC(=S)Nc2cccc(C)n2)cc1	4.5µM*	i	-12%	-18%	?	15%
O=C(c1cc2sccc2n1Cc1ccccc1)N1CCN(c2nc3ccccc3s2)CC1	10µM*	i	3%	2%	-26%	?
COc1ccc(CC2=CC(=O)c3ccccc3C2=O)cc1	10µM*	?	-102%	?	7.1µM*	nt
Cc1sc2nc(CN(Cc3cccs3)C(=O)C3CC3)[nH]c(=O)c2c1C	-29%	i	1%	-2%	11µM*	nt
C[C@@H](NC(=O)c1nc[nH]c1C(=O)N1CCN(c2ccccc2)CC1)c1ccccc1	nt	i	-10%	?	nt	6%
COc1ccc(CNc2nc(SCc3ccc(Cl)cc3)nc3ccccc23)cc1	nt	nt	3%	0%	nt	nt
COC(=O)c1ccccc1NC(=S)NC(=O)COc1ccccc1Cl	?	i	-24%	-3%	10µM*	-8%
Brc1cccc(Cn2c(-c3cncs3)nc3ccccc32)c1	8.9µM*	i	-25%	?	8.9µM*	-8%
COc1ccccc1NC(=S)NCc1ccc2c(c1)OCO2	?	i	-13%	0%	18µM*	6%
CCOc1ccccc1CNC(=O)Cn1c(-c2ccccc2)cc(C(C)=O)c1C	nt	i	-14%	-2%	nt	12%
COc1cc(/C=N/NC(=O)c2ccc(COc3cc(C)ccc3C(C)C)cc2)cc(OC)c1O	16µM*	i	-18%	-15%	?	?
CCOC(=O)N1N=C(c2ccc(C)cc2)CC1(O)C(F)(F)F (stereo not given)	6.3µM*	i	-14%	-10%	6.3µM*	25%
Cc1cccc(CC2S/C(=N/c3ccccn3)NC2=O)c1 (stereo not given)	?	i	-6%	-2%	1.3µM*	8%
Cc1ccc(-n2c(=O)[nH]c3c(oc4ccccc43)c2=O)cc1	-3%	i	-9%	-8%	5%	nt
CC(C)C(NS(=O)(=O)c1cccc2nsnc12)C(=O)Nc1nc2ccc(Cl)cc2s1 (stereo not given)	?	?	-17%	?	22µM*	-13%
